How the values were obtained:
[1] = target: T1, Inhibitor of nuclear factor kappa-B kinase subunit epsilon (Homo sapiens) (UniProt Q14164); details: at 1 µM;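 note: reported values are averaged percent inhibition figures against human IKKε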
T1 sequence (whole entry): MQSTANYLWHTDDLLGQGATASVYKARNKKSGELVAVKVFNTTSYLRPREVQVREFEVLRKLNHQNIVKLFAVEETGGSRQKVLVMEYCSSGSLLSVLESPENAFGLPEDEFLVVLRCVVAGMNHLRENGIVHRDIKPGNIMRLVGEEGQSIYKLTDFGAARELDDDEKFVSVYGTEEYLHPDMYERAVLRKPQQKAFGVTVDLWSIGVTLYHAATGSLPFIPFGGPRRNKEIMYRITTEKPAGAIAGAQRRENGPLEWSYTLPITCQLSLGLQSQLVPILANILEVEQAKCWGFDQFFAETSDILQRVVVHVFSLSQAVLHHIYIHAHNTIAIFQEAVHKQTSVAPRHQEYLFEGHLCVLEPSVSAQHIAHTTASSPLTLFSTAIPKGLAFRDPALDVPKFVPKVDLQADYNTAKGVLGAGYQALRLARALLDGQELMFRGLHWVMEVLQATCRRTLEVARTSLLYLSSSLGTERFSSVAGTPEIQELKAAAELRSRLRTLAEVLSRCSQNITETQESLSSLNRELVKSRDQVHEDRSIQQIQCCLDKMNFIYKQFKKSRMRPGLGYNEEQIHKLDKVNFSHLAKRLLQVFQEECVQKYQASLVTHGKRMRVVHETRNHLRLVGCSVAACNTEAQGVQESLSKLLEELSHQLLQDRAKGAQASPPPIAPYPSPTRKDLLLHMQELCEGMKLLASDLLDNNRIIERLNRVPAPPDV

[2] = target: T2, Serine/threonine-protein kinase Nek1 (Homo sapiens) (UniProt Q96PY6); details: at 0.1 µM
T2 sequence (whole entry): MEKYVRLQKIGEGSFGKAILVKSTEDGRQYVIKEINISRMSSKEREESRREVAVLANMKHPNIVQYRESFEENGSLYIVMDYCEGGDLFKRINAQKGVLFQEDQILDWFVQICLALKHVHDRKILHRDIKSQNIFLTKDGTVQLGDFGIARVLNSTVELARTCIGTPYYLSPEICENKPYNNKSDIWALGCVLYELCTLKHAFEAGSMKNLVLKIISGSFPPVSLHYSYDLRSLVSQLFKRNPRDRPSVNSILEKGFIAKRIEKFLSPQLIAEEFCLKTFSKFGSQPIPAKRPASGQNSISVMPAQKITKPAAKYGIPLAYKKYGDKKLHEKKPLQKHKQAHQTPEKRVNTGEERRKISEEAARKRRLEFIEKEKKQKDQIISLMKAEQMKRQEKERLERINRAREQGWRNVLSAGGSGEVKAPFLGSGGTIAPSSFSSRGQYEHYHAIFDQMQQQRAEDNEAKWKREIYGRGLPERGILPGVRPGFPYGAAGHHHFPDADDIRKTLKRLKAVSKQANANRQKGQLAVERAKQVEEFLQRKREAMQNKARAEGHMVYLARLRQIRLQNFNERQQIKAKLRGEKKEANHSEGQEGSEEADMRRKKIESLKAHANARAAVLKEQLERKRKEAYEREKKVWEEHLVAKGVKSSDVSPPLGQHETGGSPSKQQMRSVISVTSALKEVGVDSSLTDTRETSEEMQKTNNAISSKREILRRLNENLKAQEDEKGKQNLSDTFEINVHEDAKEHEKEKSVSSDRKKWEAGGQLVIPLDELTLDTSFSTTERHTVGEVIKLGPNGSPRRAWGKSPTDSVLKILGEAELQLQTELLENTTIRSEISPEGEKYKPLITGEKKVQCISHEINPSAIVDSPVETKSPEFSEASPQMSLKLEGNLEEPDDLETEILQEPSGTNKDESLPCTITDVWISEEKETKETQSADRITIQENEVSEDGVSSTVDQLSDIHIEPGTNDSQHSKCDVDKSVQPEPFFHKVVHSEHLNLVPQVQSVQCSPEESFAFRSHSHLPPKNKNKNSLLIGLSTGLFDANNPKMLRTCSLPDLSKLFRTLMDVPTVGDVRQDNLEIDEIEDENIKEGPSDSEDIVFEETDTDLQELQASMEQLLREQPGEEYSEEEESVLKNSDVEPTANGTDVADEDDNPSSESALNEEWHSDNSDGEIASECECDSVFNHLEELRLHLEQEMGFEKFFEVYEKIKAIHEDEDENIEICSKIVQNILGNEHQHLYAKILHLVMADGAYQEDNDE

[3] = target: T2, Serine/threonine-protein kinase Nek1 (Homo sapiens); details: at 1 µM
[4] = target: T3, Serine/threonine-protein kinase Nek2 (Homo sapiens) (UniProt P51955); details: at 0.1 µM
T3 sequence (whole entry): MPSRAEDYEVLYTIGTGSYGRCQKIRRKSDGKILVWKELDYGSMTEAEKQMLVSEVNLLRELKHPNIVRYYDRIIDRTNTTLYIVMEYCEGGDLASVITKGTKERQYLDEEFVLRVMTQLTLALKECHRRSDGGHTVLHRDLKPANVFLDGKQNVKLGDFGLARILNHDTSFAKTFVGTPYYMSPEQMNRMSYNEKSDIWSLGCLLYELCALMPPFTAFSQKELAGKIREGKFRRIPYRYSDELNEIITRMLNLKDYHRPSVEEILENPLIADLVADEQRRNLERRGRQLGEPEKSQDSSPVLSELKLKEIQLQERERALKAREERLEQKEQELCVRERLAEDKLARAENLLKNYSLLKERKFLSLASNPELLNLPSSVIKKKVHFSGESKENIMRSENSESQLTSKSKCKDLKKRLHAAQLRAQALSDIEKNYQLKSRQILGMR

[5] = target: T3, Serine/threonine-protein kinase Nek2 (Homo sapiens); details: at 1 µM
[6] = target: Serine/threonine-protein kinase Nek6 (Homo sapiens) (UniProt Q9HC98); details: at 0.1 µM
Serine/threonine-protein kinase Nek6 (Homo sapiens), sequence (Q9HC98 whole entry): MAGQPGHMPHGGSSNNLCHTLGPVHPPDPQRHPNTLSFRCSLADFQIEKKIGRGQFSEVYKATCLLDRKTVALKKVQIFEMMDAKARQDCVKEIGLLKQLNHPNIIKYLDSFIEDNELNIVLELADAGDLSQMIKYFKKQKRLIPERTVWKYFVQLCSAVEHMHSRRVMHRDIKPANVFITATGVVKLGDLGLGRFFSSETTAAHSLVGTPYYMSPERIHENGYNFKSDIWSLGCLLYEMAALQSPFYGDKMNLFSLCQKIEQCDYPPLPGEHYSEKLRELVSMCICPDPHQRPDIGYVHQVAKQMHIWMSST

[7] = target: Serine/threonine-protein kinase Nek6 (Homo sapiens) (UniProt Q9HC98); details: at 1 µM
[8] = target: Serine/threonine-protein kinase Nek7 (Homo sapiens) (UniProt Q8TDX7); details: at 0.1 µM
Serine/threonine-protein kinase Nek7 (Homo sapiens), sequence (Q8TDX7 whole entry, looked up): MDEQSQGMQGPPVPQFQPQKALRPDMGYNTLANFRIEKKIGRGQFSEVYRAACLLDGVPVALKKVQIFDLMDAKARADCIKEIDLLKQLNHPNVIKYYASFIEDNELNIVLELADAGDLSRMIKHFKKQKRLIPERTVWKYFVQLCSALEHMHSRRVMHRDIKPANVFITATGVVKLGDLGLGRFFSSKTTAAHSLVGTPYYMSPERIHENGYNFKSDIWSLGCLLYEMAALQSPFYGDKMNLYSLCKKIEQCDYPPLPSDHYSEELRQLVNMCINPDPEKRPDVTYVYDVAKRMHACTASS

[9] = target: Serine/threonine-protein kinase Nek7 (Homo sapiens) (UniProt Q8TDX7); details: at 1 µM
[10] = target: T4, Serine/threonine-protein kinase Nek9 (Homo sapiens) (UniProt Q8TD19); details: at 0.1 µM
T4 sequence (whole entry): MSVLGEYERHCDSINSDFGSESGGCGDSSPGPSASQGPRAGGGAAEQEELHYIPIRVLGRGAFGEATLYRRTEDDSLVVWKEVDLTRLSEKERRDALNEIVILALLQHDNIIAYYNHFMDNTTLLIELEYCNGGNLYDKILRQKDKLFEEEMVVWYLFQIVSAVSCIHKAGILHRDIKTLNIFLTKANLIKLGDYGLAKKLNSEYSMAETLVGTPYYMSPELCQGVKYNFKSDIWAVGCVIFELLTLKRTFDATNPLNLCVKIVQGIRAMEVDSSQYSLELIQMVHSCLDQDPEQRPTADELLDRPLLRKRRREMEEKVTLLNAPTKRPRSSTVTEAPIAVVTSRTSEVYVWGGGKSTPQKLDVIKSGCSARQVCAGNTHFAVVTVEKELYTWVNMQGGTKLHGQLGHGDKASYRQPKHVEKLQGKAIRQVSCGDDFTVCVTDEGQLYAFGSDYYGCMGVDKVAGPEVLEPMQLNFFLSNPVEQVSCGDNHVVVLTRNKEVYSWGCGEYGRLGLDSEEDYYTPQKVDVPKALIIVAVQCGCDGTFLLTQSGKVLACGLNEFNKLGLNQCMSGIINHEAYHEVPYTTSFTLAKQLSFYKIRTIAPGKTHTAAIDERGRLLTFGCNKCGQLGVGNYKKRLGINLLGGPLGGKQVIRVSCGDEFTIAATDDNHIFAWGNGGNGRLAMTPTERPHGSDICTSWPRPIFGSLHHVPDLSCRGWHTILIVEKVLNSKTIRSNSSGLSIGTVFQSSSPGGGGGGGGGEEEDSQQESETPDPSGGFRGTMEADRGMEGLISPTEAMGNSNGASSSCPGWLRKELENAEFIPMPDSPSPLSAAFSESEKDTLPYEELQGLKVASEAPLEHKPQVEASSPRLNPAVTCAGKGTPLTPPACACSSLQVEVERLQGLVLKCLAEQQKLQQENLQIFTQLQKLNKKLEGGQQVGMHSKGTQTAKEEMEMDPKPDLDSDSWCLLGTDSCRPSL

[11] = target: T4, Serine/threonine-protein kinase Nek9 (Homo sapiens); details: at 1 µM
[12] = target: Serine/threonine-protein kinase PLK1 (Homo sapiens) (UniProt P53350); details: at 0.1 µM
Serine/threonine-protein kinase PLK1 (Homo sapiens), sequence (P53350 whole entry): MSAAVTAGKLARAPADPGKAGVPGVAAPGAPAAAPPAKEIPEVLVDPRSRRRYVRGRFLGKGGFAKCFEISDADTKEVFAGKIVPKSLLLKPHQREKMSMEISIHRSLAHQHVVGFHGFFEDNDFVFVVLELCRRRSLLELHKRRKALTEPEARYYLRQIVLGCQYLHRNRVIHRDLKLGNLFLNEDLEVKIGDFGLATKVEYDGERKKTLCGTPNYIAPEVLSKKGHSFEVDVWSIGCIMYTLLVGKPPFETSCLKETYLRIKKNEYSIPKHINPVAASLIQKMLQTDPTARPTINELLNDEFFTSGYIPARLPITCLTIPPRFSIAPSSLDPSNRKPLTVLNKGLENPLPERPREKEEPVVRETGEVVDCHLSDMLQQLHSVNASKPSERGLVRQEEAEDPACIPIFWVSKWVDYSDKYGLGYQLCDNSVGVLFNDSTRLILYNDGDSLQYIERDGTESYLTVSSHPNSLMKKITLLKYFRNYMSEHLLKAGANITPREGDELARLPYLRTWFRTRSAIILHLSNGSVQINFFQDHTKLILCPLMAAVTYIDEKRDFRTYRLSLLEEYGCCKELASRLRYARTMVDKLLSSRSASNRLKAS

[13] = target: Serine/threonine-protein kinase PLK1 (Homo sapiens) (UniProt P53350); details: at 1 µM
[14] = target: T5, Dual specificity protein kinase TTK (Homo sapiens) (UniProt P33981); details: at 0.1 µM
T5 sequence (whole entry): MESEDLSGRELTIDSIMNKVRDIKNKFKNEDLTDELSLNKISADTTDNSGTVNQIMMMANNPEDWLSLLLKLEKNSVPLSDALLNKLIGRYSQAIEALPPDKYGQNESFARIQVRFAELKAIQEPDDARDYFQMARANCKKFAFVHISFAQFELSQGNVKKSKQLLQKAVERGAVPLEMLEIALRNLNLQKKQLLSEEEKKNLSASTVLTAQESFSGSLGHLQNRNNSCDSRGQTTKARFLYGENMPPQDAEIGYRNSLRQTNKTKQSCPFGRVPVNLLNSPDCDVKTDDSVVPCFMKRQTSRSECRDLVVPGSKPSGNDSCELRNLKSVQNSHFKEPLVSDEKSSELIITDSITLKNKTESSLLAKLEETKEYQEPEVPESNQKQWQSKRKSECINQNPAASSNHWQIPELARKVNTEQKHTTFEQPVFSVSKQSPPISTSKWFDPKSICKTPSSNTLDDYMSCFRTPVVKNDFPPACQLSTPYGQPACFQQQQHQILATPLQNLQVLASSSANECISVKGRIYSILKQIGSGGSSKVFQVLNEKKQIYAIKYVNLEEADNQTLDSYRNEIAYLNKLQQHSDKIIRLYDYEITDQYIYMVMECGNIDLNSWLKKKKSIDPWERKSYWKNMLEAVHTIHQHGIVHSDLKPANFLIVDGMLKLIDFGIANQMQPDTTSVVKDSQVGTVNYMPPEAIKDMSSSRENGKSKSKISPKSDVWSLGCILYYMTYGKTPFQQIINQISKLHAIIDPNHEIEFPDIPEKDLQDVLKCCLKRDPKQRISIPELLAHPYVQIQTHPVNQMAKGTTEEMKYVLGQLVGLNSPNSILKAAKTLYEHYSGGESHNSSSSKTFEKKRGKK

[15] = tested on: T6, Receptor-type tyrosine-protein kinase FLT3 (Homo sapiens), P36888 [D835Y]; details: at 1 µM
T6 sequence (whole entry): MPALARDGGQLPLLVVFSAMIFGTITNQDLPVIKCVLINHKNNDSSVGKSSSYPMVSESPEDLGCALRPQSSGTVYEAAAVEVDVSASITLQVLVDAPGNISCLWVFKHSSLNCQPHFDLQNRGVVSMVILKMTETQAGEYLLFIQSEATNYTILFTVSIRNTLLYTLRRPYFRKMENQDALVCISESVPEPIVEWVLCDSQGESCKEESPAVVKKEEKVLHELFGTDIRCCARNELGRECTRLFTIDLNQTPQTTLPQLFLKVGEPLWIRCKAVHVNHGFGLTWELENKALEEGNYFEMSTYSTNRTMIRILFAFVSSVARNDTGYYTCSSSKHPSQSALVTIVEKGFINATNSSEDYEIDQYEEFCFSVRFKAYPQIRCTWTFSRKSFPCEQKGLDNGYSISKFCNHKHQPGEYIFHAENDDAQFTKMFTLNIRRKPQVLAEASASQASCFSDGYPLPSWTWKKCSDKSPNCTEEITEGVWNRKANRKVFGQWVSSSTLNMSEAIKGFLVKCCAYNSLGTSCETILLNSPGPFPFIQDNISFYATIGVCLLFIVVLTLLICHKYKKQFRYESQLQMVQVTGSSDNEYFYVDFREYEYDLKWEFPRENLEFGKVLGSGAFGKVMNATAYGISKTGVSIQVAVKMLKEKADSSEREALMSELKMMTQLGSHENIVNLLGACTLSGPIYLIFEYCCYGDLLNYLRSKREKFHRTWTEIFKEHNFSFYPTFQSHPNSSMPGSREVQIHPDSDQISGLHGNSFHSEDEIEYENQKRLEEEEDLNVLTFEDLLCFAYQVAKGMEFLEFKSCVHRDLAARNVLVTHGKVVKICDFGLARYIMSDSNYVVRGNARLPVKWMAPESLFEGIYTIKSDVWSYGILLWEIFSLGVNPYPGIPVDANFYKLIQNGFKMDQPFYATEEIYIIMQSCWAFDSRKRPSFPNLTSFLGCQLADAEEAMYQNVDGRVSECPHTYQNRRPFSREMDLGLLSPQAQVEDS

[16] = target: Vascular endothelial growth factor receptor 3 (Homo sapiens) (UniProt P35916); details: at 0.1 µM
Vascular endothelial growth factor receptor 3 (Homo sapiens), sequence (P35916 whole entry): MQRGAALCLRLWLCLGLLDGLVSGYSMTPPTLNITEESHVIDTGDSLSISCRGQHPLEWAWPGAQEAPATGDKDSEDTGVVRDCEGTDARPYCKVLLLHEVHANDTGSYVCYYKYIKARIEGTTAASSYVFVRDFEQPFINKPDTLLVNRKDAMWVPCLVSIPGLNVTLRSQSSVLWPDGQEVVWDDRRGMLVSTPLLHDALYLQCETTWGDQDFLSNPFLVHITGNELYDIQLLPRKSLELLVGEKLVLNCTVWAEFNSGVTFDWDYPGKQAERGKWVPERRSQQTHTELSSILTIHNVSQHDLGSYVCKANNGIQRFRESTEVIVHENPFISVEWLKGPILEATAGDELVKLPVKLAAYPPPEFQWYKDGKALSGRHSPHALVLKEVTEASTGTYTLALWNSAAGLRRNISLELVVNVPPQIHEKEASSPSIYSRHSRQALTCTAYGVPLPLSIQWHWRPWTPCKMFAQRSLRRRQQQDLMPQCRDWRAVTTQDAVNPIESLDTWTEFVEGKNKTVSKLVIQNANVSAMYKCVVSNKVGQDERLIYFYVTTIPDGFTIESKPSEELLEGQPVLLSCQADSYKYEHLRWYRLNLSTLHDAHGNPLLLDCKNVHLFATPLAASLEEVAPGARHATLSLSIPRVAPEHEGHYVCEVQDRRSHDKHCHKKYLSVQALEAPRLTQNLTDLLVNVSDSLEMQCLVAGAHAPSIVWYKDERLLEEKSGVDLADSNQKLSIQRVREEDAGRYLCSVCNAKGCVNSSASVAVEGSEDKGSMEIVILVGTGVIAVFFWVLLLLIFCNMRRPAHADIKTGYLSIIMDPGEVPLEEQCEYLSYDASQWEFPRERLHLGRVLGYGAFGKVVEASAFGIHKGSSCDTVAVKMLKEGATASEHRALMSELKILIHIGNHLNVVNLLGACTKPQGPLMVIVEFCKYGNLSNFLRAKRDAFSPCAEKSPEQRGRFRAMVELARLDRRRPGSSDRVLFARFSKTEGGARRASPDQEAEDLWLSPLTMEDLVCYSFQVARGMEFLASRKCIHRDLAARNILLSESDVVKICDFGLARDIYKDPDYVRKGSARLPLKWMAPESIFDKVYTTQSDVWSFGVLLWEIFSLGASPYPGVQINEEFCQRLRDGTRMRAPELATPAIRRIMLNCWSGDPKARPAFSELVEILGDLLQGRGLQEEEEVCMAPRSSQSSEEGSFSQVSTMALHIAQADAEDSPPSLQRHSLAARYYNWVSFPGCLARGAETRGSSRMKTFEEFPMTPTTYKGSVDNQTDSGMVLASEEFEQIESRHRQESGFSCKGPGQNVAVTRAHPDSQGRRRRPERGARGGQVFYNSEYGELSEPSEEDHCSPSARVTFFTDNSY

[17] = target: Vascular endothelial growth factor receptor 3 (Homo sapiens) (UniProt P35916); details: at 1 µM
[18] = target: Macrophage colony-stimulating factor 1 receptor (Homo sapiens) (UniProt P07333); details: at 0.1 µM
Macrophage colony-stimulating factor 1 receptor (Homo sapiens), sequence (P07333 whole entry): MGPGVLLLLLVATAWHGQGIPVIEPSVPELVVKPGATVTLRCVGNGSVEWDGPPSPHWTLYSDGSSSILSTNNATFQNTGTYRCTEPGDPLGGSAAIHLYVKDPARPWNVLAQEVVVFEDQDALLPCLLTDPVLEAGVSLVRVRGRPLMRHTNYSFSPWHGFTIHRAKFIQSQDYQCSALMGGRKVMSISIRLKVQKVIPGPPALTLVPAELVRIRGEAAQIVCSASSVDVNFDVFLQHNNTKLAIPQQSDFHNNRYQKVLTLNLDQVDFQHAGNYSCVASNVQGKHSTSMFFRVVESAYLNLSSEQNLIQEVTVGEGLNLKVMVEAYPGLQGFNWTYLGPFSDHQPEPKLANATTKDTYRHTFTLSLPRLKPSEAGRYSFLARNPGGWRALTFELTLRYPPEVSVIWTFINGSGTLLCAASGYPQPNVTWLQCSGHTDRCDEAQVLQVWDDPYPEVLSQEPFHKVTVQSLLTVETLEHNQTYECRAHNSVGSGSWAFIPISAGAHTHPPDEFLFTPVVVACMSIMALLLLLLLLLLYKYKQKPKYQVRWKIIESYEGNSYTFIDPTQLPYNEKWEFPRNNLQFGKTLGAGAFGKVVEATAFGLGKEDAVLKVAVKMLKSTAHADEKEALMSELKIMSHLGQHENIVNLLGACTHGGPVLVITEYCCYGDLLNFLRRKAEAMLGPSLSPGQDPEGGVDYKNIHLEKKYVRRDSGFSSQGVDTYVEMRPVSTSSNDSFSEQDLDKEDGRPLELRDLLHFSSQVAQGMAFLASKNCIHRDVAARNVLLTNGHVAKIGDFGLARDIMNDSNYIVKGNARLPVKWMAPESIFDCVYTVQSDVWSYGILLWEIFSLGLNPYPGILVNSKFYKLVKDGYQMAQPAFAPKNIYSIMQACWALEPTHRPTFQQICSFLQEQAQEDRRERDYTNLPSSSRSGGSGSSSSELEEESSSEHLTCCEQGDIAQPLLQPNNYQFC

[19] = target: Macrophage colony-stimulating factor 1 receptor (Homo sapiens) (UniProt P07333); details: at 1 µM
[20] = target: Tyrosine-protein kinase Fyn (Homo sapiens) (UniProt P06241); details: at 0.1 µM
Tyrosine-protein kinase Fyn (Homo sapiens), sequence (P06241 2-537 limits assumed): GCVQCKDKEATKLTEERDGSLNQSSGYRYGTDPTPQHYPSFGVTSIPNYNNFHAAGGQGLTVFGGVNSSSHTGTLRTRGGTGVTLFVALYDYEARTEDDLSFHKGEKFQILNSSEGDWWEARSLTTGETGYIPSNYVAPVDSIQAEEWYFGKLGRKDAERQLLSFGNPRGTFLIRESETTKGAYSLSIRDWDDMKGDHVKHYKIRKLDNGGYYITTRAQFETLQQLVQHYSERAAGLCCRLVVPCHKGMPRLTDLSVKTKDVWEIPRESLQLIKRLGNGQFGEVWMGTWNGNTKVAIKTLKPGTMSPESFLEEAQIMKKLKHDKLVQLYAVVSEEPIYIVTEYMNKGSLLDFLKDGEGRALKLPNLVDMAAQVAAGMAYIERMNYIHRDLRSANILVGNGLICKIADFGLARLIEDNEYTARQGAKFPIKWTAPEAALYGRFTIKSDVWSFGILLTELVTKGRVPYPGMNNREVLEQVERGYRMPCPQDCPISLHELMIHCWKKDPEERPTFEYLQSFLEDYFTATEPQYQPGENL

Row | Compound | inhibition [1] [%] | inhibition [2] [%] | inhibition [3] [%] | inhibition [4] [%] | inhibition [5] [%] | inhibition [6] [%] | inhibition [7] [%] | inhibition [8] [%] | inhibition [9] [%] | inhibition [10] [%] | inhibition [11] [%] | inhibition [12] [%] | inhibition [13] [%] | inhibition [14] [%] | inhibition [15] [%] | inhibition [16] [%] | inhibition [17] [%] | inhibition [18] [%] | inhibition [19] [%] | inhibition [20] [%]
1 | CS(=O)(=O)Nc1cccc(-c2ccc3c(NC(=O)C4CC4)n[nH]c3c2)c1 | 2.59 | 0.75 | 1.07 | 1.36 | 0.27 | 1.36 | -1.38 | 2.34 | 1.08 | 2.01 | 3.4 | 0.09 | 2.1 | 2.91 | -5.02 | 3.41 | 1.96 | -0.21 | 1.8 | 2.53
2 | Cc1ccc(O)cc1Nc1ccnc2ccc(S(C)(=O)=O)cc12 | 6.97 | 2.87 | 5.3 | 5.76 | 4.61 | 1.23 | 4.89 | 5.32 | 4.35 | 4.3 | 7.62 | 4.22 | 2.78 | 8.17 | -0.22 | 21.3 | 68.8 | 5.71 | 15.8 | 92.4
